The full list was thinned out, with hits kept by preference.
ROC1-CUL1 inh: human ROC1-CUL1 E3 ligase inhibition. P62877+Q13616. in vitro K48 di-Ub FRET, acceptor:donor ratio, 45 min. inhibition, % at 10 µM. actives 0.6% (n = 140,000); in the data active = inhibition above about 25%
Target sequence (P62877 whole entry, looked up): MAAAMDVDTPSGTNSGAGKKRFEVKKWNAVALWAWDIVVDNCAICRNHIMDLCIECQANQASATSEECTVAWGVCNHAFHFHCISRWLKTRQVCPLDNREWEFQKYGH
Target sequence (Q13616 whole entry, looked up): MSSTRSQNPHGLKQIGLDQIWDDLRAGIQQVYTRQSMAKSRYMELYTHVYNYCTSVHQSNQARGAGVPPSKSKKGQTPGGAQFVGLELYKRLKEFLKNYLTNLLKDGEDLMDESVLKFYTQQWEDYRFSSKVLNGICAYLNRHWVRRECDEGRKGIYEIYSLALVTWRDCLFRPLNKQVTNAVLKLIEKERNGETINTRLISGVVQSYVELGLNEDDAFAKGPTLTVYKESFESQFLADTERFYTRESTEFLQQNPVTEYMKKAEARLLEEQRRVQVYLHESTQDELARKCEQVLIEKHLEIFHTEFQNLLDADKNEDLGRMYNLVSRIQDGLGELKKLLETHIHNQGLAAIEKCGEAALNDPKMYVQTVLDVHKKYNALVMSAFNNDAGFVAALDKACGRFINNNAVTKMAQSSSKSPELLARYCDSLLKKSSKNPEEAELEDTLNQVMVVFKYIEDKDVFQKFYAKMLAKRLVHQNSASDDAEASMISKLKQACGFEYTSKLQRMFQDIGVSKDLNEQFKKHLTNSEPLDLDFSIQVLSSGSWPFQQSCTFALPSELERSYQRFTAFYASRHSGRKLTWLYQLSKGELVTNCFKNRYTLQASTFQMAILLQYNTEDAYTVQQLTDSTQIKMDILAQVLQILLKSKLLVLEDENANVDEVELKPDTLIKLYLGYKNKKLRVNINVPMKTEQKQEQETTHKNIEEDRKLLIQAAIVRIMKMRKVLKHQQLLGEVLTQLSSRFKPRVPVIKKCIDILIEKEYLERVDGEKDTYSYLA
The depositor's hits bear a star.

SMILES | ROC1-CUL1 inh
CC1=C(C#N)C(=O)N(CC(C)O)C(=O)/C1=C/c1ccc(-c2ccc(Br)cc2)o1 (configuration not stated) | 47*
COc1cccc(OC)c1C(=O)Nc1ccccc1-n1cccc1 | 3
O=c1/c(=C\c2cc(Cl)ccc2O)sc2n1C(c1ccccc1)C1=C(N=2)c2ccccc2CC1 (configuration not stated) | -5
COc1cc(C2C3=C(CC(C)(C)CC3=O)N(Nc3ccccc3)C(=N)C2C#N)ccc1OCc1ccccc1 (configuration not stated) | -5
Cn1ncc(N2CCN(Cc3cn[nH]c3C3CCCCC3)CC2)cc1=O | 2
O=C(/C=C/c1ccccc1)C1C(=O)C(=O)N(c2ccccn2)C1c1ccccc1 (configuration not stated) | 8
Cc1cc(N2CCCC2)ccc1/C=C1\SC(=O)N(CC(=O)c2ccccc2)C1=O | -14
CCc1c(OC(C)=O)c2ccccc2n(C)c1=O | 8
COc1ccc(-c2[nH]nc3c2C(c2cc(I)cc(I)c2O)C(C#N)C(=N)O3)cc1 (configuration not stated) | 28*
Cc1ccc(NC(=O)/C=C/c2ccco2)cc1F | -6
C=CCN1C(=O)/C(=C\c2c(OCC)ccc3ccccc23)SC1=S | 4
CCc1ccc(N2NC(=O)/C(=C/c3cccc(Br)c3)C2=O)cc1 | 40*
COC(=O)c1scc([N+](=O)[O-])c1-c1c([N+](=O)[O-])csc1C(=O)OC | -1
O=C1NN(c2ccccc2)C(=O)/C1=C/c1cccc(OCCCOc2ccc(Cl)cc2)c1 | 5
O=C(c1ccc2ccccc2c1)C1CCCN(C(=O)CCN2CCCC2=O)C1 (configuration not stated) | -5
CCOc1cc(/C=C2/C(=O)NN(c3ccc(C(=O)OC)cc3)C2=O)cc(Br)c1OC(C)=O | 19
CC(C)CN1CC(=NC(=O)NCc2ccc(Cl)cc2)c2ccccc2C1=O | 0
O=C1NN(c2ccc(Br)cc2)C(=O)/C1=C\C=C\c1ccco1 | 4
COc1cc(Br)cc(/C=N/NC(=O)CSc2nnc(-c3ccc(C)cc3)n2C)c1O | 17
O=S(=O)(CNC(=S)c1ccccc1)c1ccccc1 | 35*
COc1ccc(CCNC(=S)Nc2cc(Cl)ccc2Cl)cc1OC | -3
CC(=O)NC(=S)Nc1cccc(Cl)c1Cl | -1
CCOC(=O)C1=C(C)N=c2s/c(=C/c3ccc(I)cc3)c(=O)n2C1c1ccc2c(c1)OCO2 (configuration not stated) | -8
Cc1cc(/C=C2/SC(=O)N(CC(=O)Nc3ccccc3F)C2=O)c(C)n1C | 5
Nc1ccc(/C=C/c2ccc(Nc3nc(Nc4ccccc4)nc(N4CCOCC4)n3)cc2S(=O)(=O)O)c(S(=O)(=O)O)c1 | 37*
SMILES | ROC1-CUL1 inh
Cc1sc(NC(=O)CSc2nnc(-c3ccncc3)n2-c2ccccc2)c(C#N)c1C | -7
COc1ccc(C(C2C(=O)C=C(C)OC2=O)C2C(=O)C=C(C)OC2=O)cc1 (configuration not stated) | 0
CC(/C=C/c1ccco1)=N/NC(=O)c1ccccc1Cl | -2
CCCNS(=O)(=O)c1cccc2c(N)cccc12 | 58*
Nc1c(C(=O)Nc2ccccc2C(=O)O)sc2nc3c(cc12)CCCCC3 | 35*
CCC(NC(=O)c1coc(Cn2cnc3ccccc32)n1)c1ccncc1 (configuration not stated) | 0
CCOC(=O)C1=C(c2ccccc2)N=c2s/c(=C\c3ccc([N+](=O)[O-])o3)c(=O)n2C1c1cccc(OC)c1 (configuration not stated) | -5
CCc1c(-c2n[nH]c(=S)n2-c2cc(C)ccc2C)csc1C | 0
COc1cc(OC)c(OC)cc1/C=C/C(C)=O | 4
O=C(NCCSc1ccccc1)c1cc(-n2cnnc2)ccc1Cl | -4
CC1(Nc2ccc(Cl)cc2)NC(=O)/C(=C2/C(=O)Nc3ccc(Br)cc32)S1 (configuration not stated) | 1
O=S(=O)(c1ccccc1)C1C=CC=CC(Cl)C1 (configuration not stated) | -2
Cc1cccc(-c2cnc(C)nc2C2CCCN(C(=O)c3ccc(Oc4ccccc4)o3)C2)c1 (configuration not stated) | 12
CCOc1c(Cl)cc(C(=O)Nc2ccccc2C(F)(F)F)cc1Cl | 3
Cc1[nH]n(-c2ccccc2)c(=O)c1C(c1ccc2c(c1)OCO2)c1c(C)[nH]n(-c2ccccc2)c1=O | 46*
O=C(Nc1cc(Cl)cc(Cl)c1)C(=S)N1CCOCC1 | -12
COC(=O)NC(=S)N1CCN(C)CC1 | 10
CC(=O)Nc1ccc(-c2cn3ccc4ccccc4c3n2)cc1 | 10
O=S(=O)(Nc1cc(Sc2ncn[nH]2)c(O)c2ccccc12)c1ccc2ccccc2c1 | 84*
Cc1cccc([C@@H]2[C@@H](C(=O)C(C)(C)C)N3c4ccccc4C=C[C@@H]3C2(C#N)C#N)c1 | 1
C=CCOc1ccc(/C=C2\C(=O)NC(=S)N(c3cccc(Cl)c3Cl)C2=O)cc1 | -2
COc1ccc(COC(=O)C2C(C)=NC3=C(C(=O)CC(C)(C)C3)C2c2ccc(O)c(OC)c2)cc1 (configuration not stated) | -3
CN=C1CC=CC=C(/C(C)=N/Nc2ccccc2)C1=O | -5
CCOC(=O)c1c(C)sc(-c2c(-c3ccc(OC)c(F)c3)[nH]c3[nH]c(=O)[nH]c(=O)c23)c1O | 4
Fc1ccc(COc2ccccc2CNc2ccc(N3CCCC3)cc2)cc1 | -10

Screens as filed in PubChem.
